Each structure is given as a SMILES string. This is part of a sample that, as a whole, favours compounds with a hit. Of some 83,000 tested, about 20% had one in any assay.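 96-well plates, one dose, 48 hours. Percent growth reported; active if below 10.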 The source made the active and inactive calls.

The subject of this test is M14 melanoma. Put plainly: NCI-60 one-dose screen, 48 h (100 = growth as untreated, 0 = no growth, -100 = all killed). The note with it: 10 µM unless noted.
Take `O=C1/C(=C/c2ccccc2)SC(=Nc2ccccc2)N1Nc1ccccc1`: the growth is -59.3% (active).
The same measure for `COc1cnc2c(c1)C(=O)c1c-2n(CCCNC(C)C)c(=O)c2cc(Cl)ccc12`: -83.4% (active).
The value for `CCSCC1CC(O)(c2ccccc2)C(c2ccccc2)C(c2ccc(F)cc2)O1` (centres undefined) was -45.8% (active).
The same measure for `CN1C(=O)C(C2=NNC(c3ccccc3C(=O)O)C2)C(=O)N(C)C1=O` (centres undefined): 103% (inactive).
Regarding `NC(N)=NC1CCCCC1`, the growth was 103% (inactive).
Consider `COc1ccc(C(=O)OC2C(OC3C(O)COC(O[C@H]4C[C@H]5[C@@H]6CC=C7C[C@@H](O)CC[C@]7(C)[C@H]6CC[C@]5(C)[C@H]4[C@H](C)C(=O)CCC(C)C)C3OC(C)=O)OCC(O)C2O)cc1` (some centres undefined), for which the growth was -69.3% (active).
For `CC(C)(C)c1ccc(OC(=O)Nc2ccccc2)cc1`, the growth was 96.5% (inactive).
The same measure for `CN1C2CCC1/C(=C\c1ccc(F)cc1)C(=O)/C2=C/c1ccc(F)cc1`: 41.2% (inactive); for `CCCCOC(=O)c1cc(O)c(O)c(O)c1`: 84.1% (inactive); for `CCOC(=O)C1OC2(CCCC2)OC1C(=O)OCC` (centres undefined): 105% (inactive).
The value for `O=C(Nc1cccc(-n2ccc3c(NC(=O)c4ccccc4)nccc32)c1)c1ccc(N2CCOCC2)c(C(F)(F)F)c1` was 38.6% (inactive).
The same measure for `CCN(CC)CCCC(C)Nc1c(-c2ccccc2)cnc2cc(Cl)ccc12` (centres undefined): -95.7% (active); for `O=C1C=CN2C(=O)CC=CC2[C@@H]1O` (some centres undefined): 104% (inactive); for `CC(=O)O[C@@H]1CC2C(C)(C)CCCC2(C)C2=C1C(=O)C(C(C)C)=CC2=O` (some centres undefined): -60.9% (active).
Regarding `O=C(Nc1ccc(-n2ccc3c(NC(=O)c4ccccc4)nccc32)cc1)c1ccc(N2CCOCC2)c(C(F)(F)F)c1`, the growth was 29.1% (inactive).
Take `COc1cc(/C=C/c2cc(/C=C/c3ccc(O)c(OC)c3)n(C(=O)Nc3ccc(F)c(Cl)c3)n2)ccc1O`: the growth is -21.9% (active).
The same measure for `COc1cc(OC)c2sc(-c3ccc(-n4cncc4-c4ccc(OC)c(N)c4)cc3)nc2c1`: 79.9% (inactive).
The same measure for `COc1ccc(C2=NNC(c3ccc(Oc4nc5c(c(=O)n(C)c(=O)n5C)n4C)c(OC)c3)C2)cc1` (centres undefined): 96.9% (inactive).
Turning to `NS(=O)(=O)c1ccc(CCn2c(SCC(=O)N/N=C/c3cccnc3)nc3ccccc3c2=O)cc1`, the growth is 94.7% (inactive).
The value for `O=C(NNC(=O)c1cccc(Cl)c1)c1ccccc1` was 112% (inactive); that for `N=c1nc(N2CCCCC2)cc(N)n1O` was 123% (inactive); that for `Cc1ccc(C)c(NC(=O)c2sc3c(=O)[nH]cnc3c2C)c1` was 57.8% (inactive).
The same measure for `C=CCOC(=O)C1=C(C)NC2=C(C(=O)CCC2)C1c1ccc(F)cc1` (centres undefined): 96.1% (inactive).
The same measure for `COc1ccc(-c2cnc(-c3ccncc3-c3cccc(OC)c3)o2)cc1`: 23.9% (inactive); for `O=C(Nc1ccncc1)C(=O)c1cn(S(=O)(=O)c2cccc(Cl)c2F)c2ccccc12`: 59.2% (inactive).
On to `Cc1ccccc1Nc1n[nH]c(Cc2ccccc2)n1`, for which the growth is 106% (inactive).
The same measure for `Oc1ccccc1-c1nnc(COc2ccc(Cl)cc2Cl)o1`: 42.5% (inactive); for `CS(=O)(=O)c1ccc(C(=O)N/N=C/c2ccccc2O)cc1`: 32.5% (inactive); for `CCCCCCCCCCCCCCCCCC(=O)OCCCCCCCCCCCCC`: 114% (inactive).
The same measure for `COc1cc(C2CC(c3ccc(C)cc3)=NN2C=O)ccc1Oc1nc2c(c(=O)n(C)c(=O)n2C)n1C` (centres undefined): 77.5% (inactive).
Turning to `COc1cc(C2CC(c3ccccc3)=NN2C=O)ccc1Oc1ccnc2cc(Cl)ccc12` (centres undefined), the growth is 54.9% (inactive).
The value for `NC(N)=N/N=C/c1ccc(Cl)cc1` was 66.2% (inactive); that for `O=c1c2cc(Cl)ccc2oc2ccc(OCCCCCN3CCCCC3)cc12` was -67.4% (active).
The same measure for `COc1cc(Cl)cc(-c2nn(C(=O)NCCN3CCOCC3)cc2-c2ccncc2)c1`: 62% (inactive); for `COc1ccc2nc3ccccc3c(NCc3ccc(Cl)cc3)c2c1`: -86.1% (active).
With `CN1C(=O)N(C)C2C1NN=c1s/c(=C\c3ccc(C(F)(F)F)cc3)c(=O)n12` (centres undefined), the growth is 16% (inactive).
`C=C1C(=O)O[C@H]2[C@H]1CC/C(COC(=O)NCc1cn(C)c3ccccc13)=C\CC[C@@]1(C)O[C@@H]21`: the growth was -42.1% (active).
The value for `c1csc(-c2cnc3nonc3n2)c1` was 89.4% (inactive); that for `Nc1nc(NC2CC2)cc(-c2cccc(Cl)c2Cl)n1` was 18.3% (inactive).

The values are drawn from PubChem BioAssay (NCI).
